Reference: PubChem BioAssay AID1159580 (chemical genetic matrix, 2015)
“And” between values parts separate entries of the source, which are not always exact repeats. Equal entries are not always repeated. Screen size: about 5,500 compounds; about 2,000 (36%) were called active. Roughly 18% stayed inconclusive and do not appear here. Cut-off read from the data, not from the text of the source: active = normalized growth mostly below about 0.91 (no sharp cut-off); inconclusive = no clear call, values can overlap the other calls; inactive = mostly above about 0.92. This is one part of the list.

Experiment: chemical genetic growth profiling, strain panel (AID 1159580);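 note: tested at 20 µM; growth read once vehicle control cultures reached saturation at 30 °C; 1 = growth at the plate median or of vehicle wells; lower values mean less growth of the strain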
Conditions: S. cerevisiae deletion strains, growth OD

Measured: normalized growth

CC12CC3CC(C)(C1)CC(N)(C3)C2
inactive: locus YAL013W, strain DEP1, active compounds read low 1 and 0.983 | locus YAL021C, strain ccr4, active compounds read low 1 | locus YAL026C, strain drs2, active compounds read low 0.99 | locus YAL030W, strain snc1, active compounds read low 0.976 | locus YAL040C, strain CLN3, active compounds read low 1.06 | locus YBL061C, strain skt5, active compounds read low 0.977 | locus YBR009C, strain hhf1, active compounds read low 0.993 | locus YBR021W, strain FUR4, active compounds read low 1.02 | locus YBR023C, strain chs3, active compounds read low 0.985 | locus YBR171W, strain sec66, active compounds read low 0.98 | locus YBR229C, strain ROT2, active compounds read low 0.997 | locus YBR231C, strain swc5, active compounds read low 0.963 | locus YBR279W, strain paf1, active compounds read low 0.981 | locus YCL011C, strain gbp2, active compounds read low 1.01 | locus YCL016C, strain dcc1, active compounds read low 1.01 | locus YCL029C, strain bik1, active compounds read low 1.02 | locus YCL061C, strain MRC1 (second series), active compounds read low 0.994 | locus YCL061C, strain MRC1, active compounds read low 0.989 | locus YCL069W, strain vba3, active compounds read low 0.992 | locus YCR088W, strain abp1, active compounds read low 0.982 | locus YDL005C, strain med2, active compounds read low 0.988 | locus YDL035C, strain GPR1, active compounds read low 0.999 | locus YDL040C, strain nat1, active compounds read low 0.986 | locus YDL074C, strain BRE1, active compounds read low 1.03 | locus YDL101C, strain DUN1, active compounds read low 1.02 | locus YDL134C, strain PPH21, active compounds read low 1 | locus YDL185W, strain tfp1, active compounds read low 1.01 | locus YDL192W, strain arf1, active compounds read low 1.01 | locus YDR001C, strain nth1, active compounds read low 0.999 | locus YDR069C, strain doa4, active compounds read low 0.983 | locus YDR101C, strain arx1, active compounds read low 1.01 | locus YDR137W, strain rgp1, active compounds read low 1.01 | locus YDR150W, strain NUM1, active compounds read low 0.996 and 1 | locus YDR159W, strain sac3, active compounds read low 0.962 | locus YDR162C, strain NBP2, active compounds read low 1.01 | locus YDR195W, strain ref2 0.94 | locus YDR297W, strain sur2, active compounds read low 0.988 | locus YDR318W, strain mcm21, active compounds read low 1.02 | locus YDR334W, strain swr1, active compounds read low 1.01 | locus YDR335W, strain msn5, active compounds read low 0.986 | locus YDR363W, strain ESC2, active compounds read low 0.959 | locus YDR388W, active compounds read low 1.01 | locus YDR392W, strain spt3, active compounds read low 0.993 | locus YDR502C, strain sam2, active compounds read low 1.01 | locus YEL003W, strain gim4, active compounds read low 0.986 | locus YEL037C, strain rad23, active compounds read low 0.981 | locus YEL061C, strain CIN8 (second series), active compounds read low 0.971 | locus YEL061C, strain CIN8, active compounds read low 1 | locus YER002W, strain NOP16, active compounds read low 1.02 | locus YER015W, strain faa2, active compounds read low 0.998 | locus YER016W, strain bim1, active compounds read low 0.979 | locus YER110C, active compounds read low 1 | locus YER111C, strain swi4, active compounds read low 0.983 | locus YER155C, strain BEM2 (second series), active compounds read low 0.989 | locus YER155C, strain BEM2, active compounds read low 1.01 | locus YER167W, strain BCK2, active compounds read low 1.01 | locus YFR010W, strain ubp6, active compounds read low 0.988 | locus YGL078C, strain dbp3, active compounds read low 0.999 | locus YGL086W, strain mad1, active compounds read low 0.988 | locus YGL167C, strain pmr1, active compounds read low 1.01 | locus YGL173C, strain kem1, active compounds read low 0.957 | locus YGL227W, strain vid30, active compounds read low 0.994 | locus YGL240W, strain doc1, active compounds read low 0.966 | locus YGL248W, strain PDE1, active compounds read low 0.999 | locus YGL253W, strain hxk2, active compounds read low 0.977 | locus YGR078C, strain PAC10, active compounds read low 1.02 and 0.97 | locus YGR135W, strain pre9, active compounds read low 1.01 | locus YGR229C, strain SMI1, active compounds read low 1.02 | locus YGR252W, strain gcn5, active compounds read low 0.968 | locus YHR013C, strain ard1, active compounds read low 0.983 | locus YHR027C, strain rpn1, active compounds read low 0.995 | locus YHR030C, strain SLT2, active compounds read low 1.01 and 0.993 | locus YHR079C, strain IRE1 (second series), active compounds read low 1.01 | locus YHR079C, strain IRE1, active compounds read low 0.965 | locus YHR094C, strain hxt1, active compounds read low 1.01 | locus YHR129C, strain ARP1, active compounds read low 1.02 | locus YHR142W, strain chs7, active compounds read low 0.963 | locus YHR200W, strain rpn10, active compounds read low 1 | locus YIL066C, strain RNR3, active compounds read low 1.01 | locus YIL073C, strain SPO22, active compounds read low 1.09 | locus YIL125W, strain kgd1, active compounds read low 1 | locus YIR030C, strain dcg1, active compounds read low 1.01 | locus YJL092W, strain hpr5, active compounds read low 0.983 | locus YJL095W, strain BCK1 (second series), active compounds read low 0.985 | locus YJL095W, strain BCK1, active compounds read low 1.04 and 1 | locus YJL115W, strain asf1, active compounds read low 0.976 | locus YJL129C, strain trk1, active compounds read low 0.958 | locus YJL134W, strain LCB3, active compounds read low 0.999 | locus YJL154C, strain vps35, active compounds read low 0.972 | locus YJL164C, strain tpk1, active compounds read low 1.01 | locus YJL166W, strain qcr8, active compounds read low 0.984 | locus YJL168C, strain set2, active compounds read low 1 | locus YJL187C, strain SWE1 (second series), active compounds read low 1.02 | locus YJL187C, strain SWE1, active compounds read low 0.992 | locus YJR043C, strain POL32, active compounds read low 1.01 | locus YJR066W, strain TOR1, active compounds read low 0.923
